E-sel TNF inh: TNF alpha driven E-selectin expression inhibition; 120,000 tested, 0.71% active; HUVEC TNFa-induced E-selectin immunofluorescence, high content; inhibition, % at 2 µM; AID 1246;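 active = inhibition above the batch mean plus 3 SD, and confirmed as a hit on visual image review, cut at about 43% in these data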;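 note: 0% = TNF-stimulated DMSO wells and 100% = unstimulated control wells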
F-actin modifier: modifiers of cytoskeleton assembly | AID 836 | HUVEC TNFa F-actin phalloidin imaging, high content | inhibition, % at 2 µM | 91,000 tested, 0.18% active;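 active = inhibition above the batch mean plus 3 SD and confirmed as a hit by visual image inspection, cut at about 30% in these data, passing the limit was not always enough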
CYP2C9 activ: CYP2C9 (human) activation | P11712 | recombinant CYP2C9, luciferin-H conversion, luminescence; stronger effect = higher value; factor 1 = untreated enzyme, 0 = blocked | activation factor at 5 µM | 96,000 tested, 1.4% active | AID 1024;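 active = activation factor of 2 or more for CYP2C9 at a 5 µM dose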;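 note: 0 = sulfaphenazole-blocked wells and 1 = vehicle-only wells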
Target sequence (P11712 whole entry, looked up): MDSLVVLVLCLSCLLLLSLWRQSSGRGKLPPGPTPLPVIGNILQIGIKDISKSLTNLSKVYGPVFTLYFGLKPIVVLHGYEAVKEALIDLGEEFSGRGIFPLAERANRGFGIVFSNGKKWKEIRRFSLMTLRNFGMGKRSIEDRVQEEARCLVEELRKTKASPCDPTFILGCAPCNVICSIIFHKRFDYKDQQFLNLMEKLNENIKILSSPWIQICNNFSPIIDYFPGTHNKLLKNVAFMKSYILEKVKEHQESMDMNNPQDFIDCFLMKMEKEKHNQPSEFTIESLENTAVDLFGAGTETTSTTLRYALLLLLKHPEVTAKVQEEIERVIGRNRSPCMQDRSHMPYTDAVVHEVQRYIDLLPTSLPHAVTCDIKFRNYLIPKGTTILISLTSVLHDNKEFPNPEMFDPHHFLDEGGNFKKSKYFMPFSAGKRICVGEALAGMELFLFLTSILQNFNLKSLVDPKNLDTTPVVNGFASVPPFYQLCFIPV
CYP2C9 inhib: inhibitors of human CYP2C9 | CYP2C9 Supersomes, luciferin-H conversion, luminescence | inhibition, % at 5 µM | 96,000 tested, 20% active | AID 777;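 active = blocking of liver enzyme CYP2C9 beyond about 50% at 5 µM, limit read from the data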
CYP2C19 act: cytochrome P450 2C19 (human) activation | recombinant CYP2C19, luciferin-H EGE luminescence; stronger effect = higher value; 0 = fully inhibited enzyme, 1 = untreated enzyme | activation factor at 5 µM | 96,000 tested, under 10 active;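 active = activation factor of at least 2 at 5 µM in the primary screen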;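 note: 0 = wells with 2.5 mM tranylcypromine and 1 = vehicle-only wells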
CYP2C19 inh: inhibitors of human CYP2C19. P33261. CYP2C19 Supersomes, luciferin-H EGE luminescence, 30 min. inhibition, % at 5 µM. 96,000 tested, 21% active. AID 778;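 active = CYP2C19 inhibition above a set limit at 5 µM in the primary screen, cut at about 50% in these data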;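 note: plate controls were negative control wells for no effect and 2.5 mM tranylcypromine positive control for full effect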
An asterisk follows results filed as active; ? = inconclusive; · = not tested or not shown. The list is not random: actives were taken first. Their share in the collection is about 22%.

SMILES | E-sel TNF inh | F-actin modifier | CYP2C9 activ | CYP2C9 inhib | CYP2C19 act | CYP2C19 inh
COC(=O)c1sc(NC(=O)c2cc(-c3ccccc3)nc3ccccc23)c(C#N)c1C | -70 | 2 | 0.4 | 64* | 0.9 | 8
C=CCn1c(NC(=O)c2ccc(Br)o2)c(S(=O)(=O)c2ccccc2)c2nc3ccccc3nc21 | 16 | 6 | 0.5 | 53* | 0.9 | 7
C=CCN(CC=C)C(=O)C1CC(=O)N(c2ccc(Br)cc2)C1 (stereo not given) | -4 | -2 | 0.8 | 24 | 0.4 | 63*
CCOP(=O)(c1ccc(N(C)C)cc1)C(O)c1ccc(Cl)cc1 (stereo not given) | 11 | -12 | 1.1 | -10 | 0.2 | 80*
COc1cccc(-c2nnc3sc(-c4ccc(Cl)cc4)nn23)c1 | · | · | 0.3 | 66* | 0.6 | 36
Cc1nn(Cc2c(F)c(F)c(F)c(F)c2F)c(C)c1NC(=O)c1ccc(COc2ccc(Cl)cc2Cl)o1 | -4 | · | · | · | · | ·
CC12CCC(C(=O)Nc3ccccc3)(C/C1=N\O)C2(C)C (stereo not given) | 3 | 20 | 1 | 1 | 0.2 | 78*
CCCCOc1ccccc1NC(=O)CC1Nc2ccccc2NC1=O (stereo not given) | · | · | 0.4 | 64* | 0.7 | 26
CCOc1cccc(C(=O)Nc2ccc(N3CCN(S(C)(=O)=O)CC3)cc2)c1 | · | -8 | 0.5 | 53* | 0.7 | 34
Cn1c(=O)c2c(nc(SCC(=O)OCc3ccccc3)n2C)n(C)c1=O | -5 | 10 | 0.2 | 80* | 0.7 | 26
C=CCOC(=O)C1=C(C)NC(SCC(=O)Nc2ccc(C)c(Cl)c2)=C(C#N)C1c1ccco1 (stereo not given) | · | -7 | 0.2 | 79* | 0.5 | 52*
COc1ccccc1CNC(=O)C1COc2ccccc2O1 (stereo not given) | -10 | 6 | 1.2 | -19 | 0 | 99*
COc1ccc(S(=O)(=O)N2CCN(CC(=O)Nc3cccc(F)c3)CC2)cc1 | -37 | 16 | 1.4 | -37 | 0.5 | 54*
O=C(NC1CCCCCC1)C1CCCN(S(=O)(=O)c2cnc[nH]2)C1 (stereo not given) | 49 | 7 | 0.5 | 45 | 0.2 | 83*
Cc1ccnc(NC(=O)c2ccccc2NC(=O)C(C)(C)C)c1 | -6 | 8 | · | · | · | ·
O=C(NCc1ccco1)C(=O)NCC1OCCN1S(=O)(=O)c1ccc(F)cc1 (stereo not given) | -16 | · | · | · | · | ·
CCC(=O)Nc1ccc(S(=O)(=O)c2ccc(NC(=O)CC)cc2)cc1 | -21 | 9 | 0.3 | 70* | 0.7 | 28
Cc1cccn2c(=O)c(/C=C(\C#N)C(=O)NCc3ccco3)c(N3CCCC(C)C3)nc12 (stereo not given) | -18 | · | · | · | · | ·
COc1ccc(CCn2c(Br)nc3c2c(=O)[nH]c(=O)n3C)cc1 | 31 | -5 | 1.1 | -15 | 0.7 | 26
COc1cc(OC)cc(-n2nnnc2SCC(=O)NCc2ccc3c(c2)OCO3)c1 | 8 | -2 | 1.5 | -47 | 0.5 | 53*
COC(=O)c1c(-c2ccccc2)csc1NC(=O)c1ccco1 | 71* | -19 | 1 | 0 | 0.9 | 6
COc1cccc(S(=O)(=O)Nc2ccc(C(=O)NCc3ccco3)cc2)c1 | -1 | 13 | 0 | 98* | 0.4 | 61*
COc1ccc(OC)c(-c2cc(C(=O)N3CCc4ccccc4C3)no2)c1 | · | 0 | 1.7 | -73 | 0.5 | 47
O=C(Nc1ccccc1N1CCN(c2ccc(F)cc2)CC1)C12CC3CC(CC(C3)C1)C2 | -31 | -25 | · | · | · | ·
O=C(c1ccccc1-c1nc(-c2ccc(Cl)cc2)no1)N1CCCC1 | -41 | -8 | 0.2 | 78* | 0.6 | 43
SMILES | E-sel TNF inh | F-actin modifier | CYP2C9 activ | CYP2C9 inhib | CYP2C19 act | CYP2C19 inh
CC1CCCN(C(=O)C2CCN(CC3CC=CCC3)CC2)C1 (stereo not given) | · | 0 | 1.3 | -26 | 1 | -1
CC(C)CN(CC(C)C)S(=O)(=O)c1cc([N+](=O)[O-])ccc1N1CCCCCC1 | -50 | -7 | 0.6 | 43 | 0.6 | 43
CO/N=C/NC(=O)c1cn(-c2ccc(F)cc2)c(=O)c2ccccc12 | -20 | 8 | 0.9 | 6 | 0.9 | 14
O=C(CN1CCN(c2cccc(C(F)(F)F)c2)CC1)Nc1cccc(C(F)(F)F)c1 | 4 | -4 | 0.4 | 58* | 0.6 | 42
CC(C)OC(=O)c1cccnc1N1CCN(c2ccc(F)cc2)CC1 | 6 | 14 | 0.6 | 35 | 0.4 | 63*
Cc1nn(CC(=O)N2CCCc3ccccc32)c(C)c1[N+](=O)[O-] | -15 | · | · | · | · | ·
Cc1ccc2c(c1)c1c(n2CC(O)Cn2nc(C)c(Br)c2C)CCCC1 (stereo not given) | 14 | 0 | 0.3 | 72* | 0.4 | 64*
C=CCOc1ccc(CNc2nccs2)cc1OCC | 18 | 5 | · | · | · | ·
NS(=O)(=O)c1ccc(N2N=C(c3ccccc3)CC2c2ccc(F)cc2)cc1 (stereo not given) | -42 | 12 | 0.1 | 90* | 0.7 | 31
Cc1ccc(C(=O)CC(=O)c2cccc(F)c2)c(O)c1 | -11 | -12 | 0.3 | 72* | 0 | 95*
Cc1ccc(NC(=O)CN(c2cc(C)cc(C)c2)S(=O)(=O)c2c(C)noc2C)nc1 | · | 1 | 0.3 | 72* | 0.5 | 48
O=C(NC1CCCCC1)C(c1ccc(Cl)cc1)N1CCC2(CC1)OCCO2 (stereo not given) | -18 | -5 | 0.9 | 9 | 0.8 | 23
Cc1ccc(-c2nn(-c3ccccc3)c3[nH]c(=O)c(CNCc4ccccc4)cc23)cc1 | -14 | -13 | · | · | · | ·
CCOC(=O)C1CCN(C(=O)CCc2c(C)nc3cc(-c4ccccc4)nn3c2C)CC1 | · | -12 | 0.6 | 36 | 0.7 | 32
O=[n+]1c2c(n([O-])c3c1CCCC3)CCCC2 | 9 | -4 | 1.1 | -15 | 1.2 | -18
O=C(CSc1nnnn1-c1cccc(Cl)c1)Nc1ccc2c(c1)CCC2 | -35 | · | · | · | · | ·
CC(C)[C@H](NC(=O)CCn1nnc2ccccc2c1=O)C(=O)O | ? | -7 | 1.1 | -6 | 1 | -2
Cc1nn(Cc2ccc(C(=O)Nc3nc4c(C)cccc4s3)o2)c(C)c1Br | 6 | 22 | 0.7 | 31 | 0.8 | 23
COCCCNC(=O)c1cc2cc([N+](=O)[O-])cc(OC)c2oc1=O | -7 | · | · | · | · | ·
Cc1csc(NC(=O)CSc2nnc3ncccn23)n1 | 3 | -9 | 0.9 | 5 | 0.8 | 15
Cc1ccccc1-c1noc(-c2ccc(O)cc2)n1 | 2 | 36 | 0.8 | 18 | 0.4 | 59*
C/C=C(\C)CN1CCN(c2ccccc2F)CC1 | 26 | -1 | 0.8 | 23 | 0.3 | 73*
O=S(=O)(Nc1ccc(N2CCCCC2)cc1)c1cccc2cccnc12 | 9 | -20 | 1.1 | -6 | 0.9 | 8
Cc1ccc(S(=O)(=O)c2c(C)nn(C(C)(C)C)c2OC(=O)C2CCCC2)cc1 | · | 19 | 0.4 | 61* | 0.6 | 37
CCc1ccc(NC(=O)CCNS(=O)(=O)c2cccc3nsnc23)cc1 | 8 | 1 | 0.6 | 42 | 0.5 | 51*
O=C(Cn1cc(SCc2ccccc2Cl)c2ccccc21)N1CCOCC1 | 15 | · | · | · | · | ·
Cc1ccc(CNC(=O)[C@H]2C[C@@H]2[C@H](NP(=O)(c2ccccc2)c2ccccc2)c2ccccc2)o1 | 31 | · | · | · | · | ·
Cn1c(=O)c2c(nc(N3CCNCC3)n2Cc2cccc3ccccc23)n(C)c1=O | 8 | 1 | 1.1 | -8 | 1.1 | -12
CCOC(=O)CSC1=C(C#N)C(c2ccc(C)cc2)C2=C(CCCC2=O)N1 (stereo not given) | · | 1 | 0.2 | 78* | 0.8 | 21
Cc1cc(C(=O)N2CCN(C(c3ccccc3)c3ccccc3)CC2)on1 | · | 0 | 0.2 | 77* | 0.3 | 69*

Screening data (PubChem BioAssay)
